Measured values reported in ChEMBL document CHEMBL2218924, “A broad activity screen in support of a chemogenomic map for kinase signalling research and drug discovery” (Biochem J, 2013).

Target: Ribosomal protein S6 kinase alpha-1 (Homo sapiens) (UniProt Q15418)
Settings: at 1 µM

Ribosomal protein S6 kinase alpha-1 (Homo sapiens), sequence (Q15418 whole entry): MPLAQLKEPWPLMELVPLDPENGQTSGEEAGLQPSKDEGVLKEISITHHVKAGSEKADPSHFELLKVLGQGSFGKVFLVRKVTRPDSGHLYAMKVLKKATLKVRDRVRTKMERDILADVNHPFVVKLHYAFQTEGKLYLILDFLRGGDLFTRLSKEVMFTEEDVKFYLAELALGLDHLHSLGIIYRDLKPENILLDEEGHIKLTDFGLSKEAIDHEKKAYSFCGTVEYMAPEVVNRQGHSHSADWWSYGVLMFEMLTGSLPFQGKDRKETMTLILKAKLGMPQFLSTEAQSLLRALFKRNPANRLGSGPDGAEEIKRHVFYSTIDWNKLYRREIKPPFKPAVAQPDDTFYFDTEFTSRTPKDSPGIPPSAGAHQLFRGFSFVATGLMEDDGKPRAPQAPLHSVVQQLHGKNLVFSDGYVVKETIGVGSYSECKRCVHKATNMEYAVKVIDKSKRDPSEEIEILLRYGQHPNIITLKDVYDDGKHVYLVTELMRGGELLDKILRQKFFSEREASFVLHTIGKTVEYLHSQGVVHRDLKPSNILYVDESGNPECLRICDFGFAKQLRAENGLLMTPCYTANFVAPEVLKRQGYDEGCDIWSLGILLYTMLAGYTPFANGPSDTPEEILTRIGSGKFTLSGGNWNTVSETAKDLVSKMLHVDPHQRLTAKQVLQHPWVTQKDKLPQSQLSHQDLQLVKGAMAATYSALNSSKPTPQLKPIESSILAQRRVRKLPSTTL

SMILES | residual activity
Oc1c2ccccc2c2c3c(cccc13)N=N2 | 86%
Nc1nc(Nc2ccc(S(N)(=O)=O)cc2)nn1C(=S)Nc1c(F)cccc1F | 4%
O=C1Nc2ccc(Br)cc2/C1=C\c1cc2c([nH]1)CCCC2 | 84%
Cc1nc(-c2ccccc2)c(-c2ccncc2)o1 | 88%
COc1cc2ncnc(Nc3ccc(O)c(Br)c3)c2cc1OC | 92%
Nc1cccc(-c2cc3c(Oc4cccc(O)c4)ncnc3[nH]2)c1 | 97%
CCOc1cc2ncnc(Nc3cccc(Br)c3)c2cc1OCC | 100%
CO[C@H]1C[C@@H]2CC[C@@H](C)[C@@](O)(O2)C(=O)C(=O)N2CCCC[C@H]2C(=O)O[C@H]([C@H](C)C[C@@H]2CC[C@@H](O)[C@H](OC)C2)CC(=O)[C@H](C)/C=C(\C)[C@@H](O)[C@@H](OC)C(=O)[C@H](C)C[C@H](C)/C=C/C=C/C=C/1C | 110%
COc1cc2ncnc(Nc3ccc(Oc4ccccc4)cc3)c2cc1OC | 122%
COc1ccc(OC)c2c(=S)c3ccccc3[nH]c12 | 116%
CO[C@H]1[C@@H](OC)C[C@H](C)[C@@H](OC)C2=CC(=O)C=C(NC(=O)/C(C)=C/C=C/[C@H](OC)[C@@H](OC(N)=O)/C(C)=C/[C@@H]1C)C2=O | 115%
Cc1ccc(NC2=CC(=O)c3sc(C)nc3C2=O)cc1 | 104%
O=C1NC(=O)/C(=C\c2ccc3nccnc3c2)S1 | 112%
O=C1c2ccccc2-[n+]2ccc3c([nH]c4ccccc43)c21 | 97%
COc1ccc(CNc2nc(N(CCO)CCO)nc3c2ncn3C(C)C)cc1 | 90%
CN(C)c1ccc(/C=C2\C(=O)Nc3ccccc32)cc1 | 66%
Oc1ccc(Nc2nc(-c3ccc(Cl)cc3)cs2)cc1 | 113%
CC(C)n1cnc2c(NCc3ccccc3)nc(NCCCO)nc21 | 102%

SMILES | residual activity
N#Cc1cnc2cnc(NCc3cccnc3)cc2c1Nc1ccc(F)c(Cl)c1 | 2%
CC#CC(=O)Nc1cc2c(Nc3ccc(F)c(Cl)c3)ncnc2cn1 | 113%
Cn1cc(/C=C2\C(=O)Nc3ccc(S(N)(=O)=O)cc32)c2ccccc21 | 9%
NC(=O)c1ccc2[nH]c(-c3ccc(Oc4ccc(Cl)cc4)cc3)nc2c1 | 91%
COc1ccc(C(=O)Nc2sc3c(c2C(N)=O)CCCC3)cc1OC | 99%
N#CCCc1ccc2c(c1)-c1[nH]c3ccc([N+](=O)[O-])cc3c1CC(=O)N2 | 45%
Cn1cnc2cc3c(Nc4cccc(Br)c4)ncnc3cc21 | 97%
N#C/C(=C(\N)Sc1ccc(N)cc1)c1ccccc1C(F)(F)F | 40%
Nc1ccc2ncnc(NCCc3ccc(Oc4ccccc4)cc3)c2c1 | 58%
O=c1cc(-c2cccc3c2Sc2ccccc2S3)oc(N2CCOCC2)c1 | 87%
Cc1cc2ncc(-c3ccccc3)nc2cc1C | 95%
O=C(Nc1cccc(Nc2cc(Nc3cccc(C(F)(F)F)c3)ncn2)c1)C1CC1 | 105%
O=C1NC(=O)c2c1c1c3ccccc3[nH]c1c1[nH]c3cc(Br)ccc3c21 | 63%
O=C(Nc1cccc(Nc2nccc(Nc3cccc(C(F)(F)F)c3)n2)c1)C1CC1 | 78%
Oc1ccc(-c2nc(-c3ccc(F)cc3)c(-c3ccncc3)[nH]2)cc1 | 117%
CC[n+]1c(/C=C/N(C)c2ccccc2)n(-c2ccccc2)c2ccc(-c3nc4ccccc4s3)cc21 | 114%
O=C1NC(=O)c2cc(Nc3ccc(F)cc3)c(Nc3ccc(F)cc3)cc21 | 87%
